# Only some compounds are listed: those with a hit (about 4.7% of all), similar ones and a draw of the others.
# tim10-1 inh: growth inhibitors of tim10-1 mutant yeast; inhibition, % at 20 µM; S. cerevisiae tim10-1 ts strain growth, BacTiter-Glo, 24 h; 2.2% of 330,000 active; AID 463190;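 active = inhibition of at least 40%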;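 also: mutant grown at 25 °C; 0% = DMSO wells with yeast and 100% = wells holding no yeast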
# EBI2 block: blocks human EBI2 receptor beta-arrestin signaling; P32249; EBI2 beta-arrestin recruitment, luminescence, 7a,25-OHC stimulated; inhibition, % at 5 µM; 0.81% of 360,000 active; AID 651636; in the data active = inhibition above about 38%;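 also: enzyme fragment complementation signal reports receptor beta-arrestin coupling in cells; 0% = agonist plus DMSO wells and 100% = wells without agonist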
# Target sequence (P32249 whole entry, looked up, the tested form may be a part): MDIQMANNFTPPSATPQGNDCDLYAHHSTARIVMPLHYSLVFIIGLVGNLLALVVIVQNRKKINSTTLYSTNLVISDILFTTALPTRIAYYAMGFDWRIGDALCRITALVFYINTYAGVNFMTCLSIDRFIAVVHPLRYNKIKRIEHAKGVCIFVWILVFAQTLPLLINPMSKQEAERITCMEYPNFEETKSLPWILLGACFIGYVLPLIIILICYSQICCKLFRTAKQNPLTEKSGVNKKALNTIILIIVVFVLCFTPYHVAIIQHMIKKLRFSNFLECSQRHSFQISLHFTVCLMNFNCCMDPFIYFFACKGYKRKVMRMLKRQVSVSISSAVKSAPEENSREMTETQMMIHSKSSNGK
# tim23-1 inh: tim23-1 yeast growth inhibition; S. cerevisiae tim23-1 growth, BacTiter-Glo luminescence, 24 h; inhibition, % at 20 µM; 1.3% of 330,000 active;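 active = growth inhibition of the mutant yeast at or above 50%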;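 also: temperature-sensitive mutant grown at 25 °C; plate controls were DMSO-treated mutant yeast for no effect and medium wells lacking yeast for full effect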
# PfHsp90 yeast 2: growth inhibition of yeast expressing Plasmodium Hsp90. S. cerevisiae expressing PfHsp90, BacTiter-Glo ATP, 48 h; yeast lacking PDR1 and PDR3 efflux regulators. inhibition, % at 9.4 µM. AID 504621. 0.32% of 310,000 active;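 active = every replicate shows inhibition above about 80%, whatever the replicate mean, limit read from the data; inconclusive = mean inhibition reaches the set limit but some replicate falls short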;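 also: 0% = DMSO neutral controls and 100% = 20 µM radicicol positive controls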
# TIM10 inh: inhibits growth of TIM10 yeast strain; S. cerevisiae TIM10 strain growth, BacTiter-Glo luminescence, 24 h; inhibition, % at 10 µM; 1.4% of 330,000 active;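 active = inhibition of 40% or more at the single tested concentration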;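 also: wild-type TIM10 isogenic control strain grown at permissive 25 °C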
# SKKanGAS inh: inhibitors of SKKanGAS S. pyogenes growth in kanamycin (SK-promoter or general growth effect); BacTiter-Glo, 6 h; inhibition, % at 7.5 µM; 1.3% of 300,000 active; AID 1662;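 active = mean replicate score, as percent of positive control median, at least 50; inconclusive = mean below 50 but one replicate at or above 50; inactive = mean and every replicate below 50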;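 also: strain carries kanamycin resistance gene driven by streptokinase promoter and grows in 40 µg/ml kanamycin; loss of luminescence reflects streptokinase promoter inhibition or plain growth inhibition; 0% = median of DMSO wells and 100% = positive control at its reference dose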
# * marks the source's active call; other numbers are inactive results; ? = inconclusive; . = no result shown.
SMILES,tim10-1 inh,EBI2 block,tim23-1 inh,PfHsp90 yeast 2,TIM10 inh,SKKanGAS inh
Nc1ncc(Br)cc1S(=O)(=O)Nc1cc(C(F)(F)F)cc(C(F)(F)F)c1,25,-13,25,-4,12,64*
Cc1ccc(S(=O)(=O)NN=C2C3CC4CC(C3)CC2C4)cc1,-18,0,-3,4,-1,-10
O=C(/C=C/c1ccccc1)NCCc1ccccc1,-22,9,15,-2,-11,100*
CC(C)(C)c1ccc(C(=O)NC2CCN(Cc3ccccc3)CC2)cc1,-26,-17,11,4,-27,-3
N/C(=N\OC(=O)c1ccccc1)c1ccccn1,24,-17,33,34,18,3
COc1cc(/C=C2\SC(=S)N(CCC(=O)Nc3cccc(O)c3)C2=O)cc(OC)c1OC,11,35,14,4,7,57*
COc1ccc2ncc(S(=O)(=O)c3ccccc3)c(N3CCN(c4ccccc4)CC3)c2c1,5,18,-4,-10,25,67*
CC(C)OCCCNC(=O)C1CCN(S(=O)(=O)c2ccc3nc4c(c(C(=O)O)c3c2)CCCCC4)CC1,-11,-5,-2,-20,-6,6
O=C(Nc1cccc(C(F)(F)F)c1)c1cccnc1N1CCN(c2ccccc2)CC1,24,8,27,10,5,51*
COc1cccc(/C=C2/SC(=S)N(CC(=O)NNC(=O)c3ccccc3O)C2=O)c1,-6,1,1,0,25,98*
CN1C(=O)/C(=C/c2ccc(C(F)(F)F)cc2)Sc2ccc(C(=O)N3CCN(c4ccccn4)CC3)cc21,16,23,10,-9,12,104*
CCC(Oc1ccccc1)C(=O)NC1C(=O)N2C1SC(C)(C)C2C(=O)O (stereo not drawn),13,-7,11,-15,10,111*
CCN(CC)c1ccc(-c2nn3c(-c4n[nH]c5c4CCC5)nnc3s2)cc1,-3,-6,8,-22,-24,85*
CCC(=O)O[C@@H]1CC(=O)O[C@H](C)CC=CC=C[C@@H](O)[C@H](C)C[C@H](CC=O)[C@H](O[C@H]2O[C@H](C)[C@@H](O[C@H]3C[C@@](C)(O)[C@@H](OC(=O)CC)[C@H](C)O3)[C@H](N(C)C)[C@H]2O)[C@H]1OC,.,.,.,.,.,110*
CCOc1ccc2nc(SCC(=O)N3CCCCCC3)c(C#N)cc2c1,26,-4,17,-38,15,1
O=C(NCCCl)Nc1cccnc1Cl,2,-1,0,16,16,-3
COc1cc2c(cc1OC)CN(C(=O)CCNC(=O)c1ccc(Br)cc1)CC2,5,0,3,-15,-7,.
CC(C)COC(=O)N1CCN(S(=O)(=O)c2ccc3c(c2)CCC3)CC1,16,-7,22,-1,3,.
CCOC(=O)N1CCC(N2C(=O)c3ccc(C(=O)Nc4cccc(OC)c4)cc3C2=O)CC1,-22,25,5,7,1,2
O=C(CSc1nc2ccccc2c(=O)n1-c1ccc(F)cc1)NCc1ccco1,21,-5,19,21,14,7
CCc1nn(CC(=O)NCCCN(C)Cc2ccccc2)c(=O)c2cc3sc(C)cc3n12,4,3,-12,-2,-4,-7
O=[N+]([O-])c1ccc(-c2nc(Nc3cccc(O)c3)c3ccccc3n2)cc1,30,6,25,5,24,?
CCCCCCCC(=O)NNC(=O)c1c(O)c2ccccc2n(CC)c1=O,-20,-12,17,7,-18,99*
COc1cccc(-c2nc(N3CCCCC3C)c3ccccc3n2)c1O (stereo not drawn),22,2,14,-19,-1,76*
CCCCN1CCN=C1N(C)C,6,5,0,-6,1,.
SMILES,tim10-1 inh,EBI2 block,tim23-1 inh,PfHsp90 yeast 2,TIM10 inh,SKKanGAS inh
COc1cc(N)c2ncsc2c1,.,-42,.,7,.,.
COc1ccc(-c2c/c(=N\c3nc(-c4ccccc4)c(C)s3)c3ccccc3o2)cc1O,11,-26,15,-18,7,59*
CC(C)CN(C(=O)COc1ccc(-c2nnco2)cc1)C1CCS(=O)(=O)C1 (stereo not drawn),-9,2,-15,-12,6,61*
Cc1ccc(OCC(=O)NNC(=S)NC(=O)C2CC2)c(C)c1,20,8,21,104*,-6,.
O=C(CCN1CCN(c2ccccc2)CC1)N/N=C/c1ccc([N+](=O)[O-])o1,-12,-6,23,6,-3,-11
COc1ccc(N2CC(C(=O)N/N=C/c3cc([N+](=O)[O-])ccc3O)CC2=O)cc1 (stereo not drawn),7,4,8,-7,0,68*
c1ccc(CN2CCN(c3nc4ccccc4c4ccccc34)CC2)cc1,28,25,29,0,15,76*
Cc1nn(Cc2c(Cl)cccc2Cl)c(C)c1NC(=O)c1cn(-c2ccccc2)nc1-c1ccccc1,4,13,12,33,7,63*
COC(=O)c1ccccc1NC(=O)CN1CCC(n2nnc3cc(C(F)(F)F)ccc32)CC1,16,14,1,3,21,12
CC(C)(C)c1ccc(OCCNCc2ccccc2)cc1,-1,7,8,16,-1,-4
CCC(C)c1ccc(C(C)NC(=S)NC2CCCCC2)cc1 (stereo not drawn),23,4,35,-94,13,50*
O=C(COc1ccc2ccccc2c1Br)N1CCCC1,24,2,30,4,-6,-1
COc1ccc(/C=C2/CCC(CN3CCOCC3)C2=O)cc1 (stereo not drawn),.,36,.,146*,.,.
CCCC(=O)c1ccc(N2CCN(C(=O)c3ccccc3)CC2)c(F)c1,38,-1,40,0,21,.
CN1/C(=C/C(=O)c2nc(S(C)(=O)=O)ncc2Cl)C(C)(C)c2ccccc21,28,58*,49,-68,10,-32
CCCS(=O)(=O)C/C(N)=N/OC(=O)c1ccc(Cl)cc1,-5,7,1,16,2,-2
CCC(=O)Nc1nc2ccccc2n1Cc1ccc(C)cc1,23,-22,15,-13,16,94*
O=C1C=C(c2cccc(CO)c2)C[C@@H](c2ccc(Cl)cc2)C1,14,37,38,.,-2,.
C[C@H]1[C@H](C)CC[C@]2(C(=O)O)CC[C@]3(C)C(=CC[C@@H]4[C@@]5(C)C[C@@H](O)[C@H](O)C(C)(C)[C@@H]5CC[C@]43C)[C@H]12,-1,2,1,-9,6,103*
CCN1C(=O)[C@H]2[C@@H](c3ccc(-c4ccc(F)cc4)cc3)N3CCCC[C@@]3(C(=O)OC)[C@H]2C1=O,27,14,31,-4,29,15
COc1cccc(-c2coc3c(C)c4oc(=O)c(CCC(=O)O)c(C)c4cc23)c1,0,-13,12,-35,14,51*
COc1cccc2c1C(=O)c1c(O)c3c(c(O)c1C2=O)C[C@@](O)(C(=O)CO)C[C@@H]3O[C@H]1C[C@H](N)[C@@H](O)[C@H](C)O1,-13,7,36,-30,-20,108*

# Assay outcomes as filed in PubChem BioAssay.
